Compound activity: PubChem, National Center for Advancing Translational Sciences (NCATS)
Sampled rows, rich in hits. Any-hit rate of the full collection: about 12%.
SARS PLpro yeast: SARS-CoV PLP inhibition in yeast | actives 0.19% (n = 330,000) | AID 485353 | Potency, µM (top dose mostly 32.9 µM), for inactives: at the highest dose activity, positive = growth rescue, actives largely listed as activators | S. cerevisiae expressing SARS-CoV PLpro, growth rescue; calls by dose curve; also: 0% is about no effect; nearly all actives have a fitted effect of over 55% in size
Pf growth 96h: P. falciparum growth inhibition at 96 hour, primary screen for plastid delayed-death inhibitors | P. falciparum luciferase reporter growth, 96 h | AID 504834 | Potency, µM (series often up to 28.7 µM), for inactives: at the highest dose activity change, negative = inhibition, usual class: inhibitors | actives 6.9% (n = 320,000); also: % is scaled to controls: 0 for no effect and ±100 for the full control effect
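Plates of compound plus infected erythrocytes (2% hematocrit, 0.05% parasitemia final) incubate 96 hours, 37 C, 5% CO2. Detection reagent added; reduced luminescence from the parasites' luciferase reporter flags inhibition.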
Sm TGR block: blocks Schistosoma mansoni thioredoxin glutathione reductase; purified TGR, DTNB reduction, TNB absorbance 405 nm; Potency, µM (top dose mostly 114 µM), without a hit: at the top dose activity change, negative = inhibition, usual class: inhibitors; AID 485364; actives 3% (n = 360,000); Q962Y6; also: % is scaled to controls: 0 for no effect and ±100 for the full control effect; nearly all actives have a fitted effect of over 60% in size
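TGR 20 nM + NADPH 100 uM (dispensed conc.), cpd preinc 15 min RT; start with NADPH (500 uM addition) then DTNB (15 mM addition). Kinetic TNB absorbance, 405 nm filter. Four-parameter Hill fit across titration.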
Pf growth 48h: P. falciparum growth inhibition at 48 hours (one generation); actives 5.9% (n = 310,000); P. falciparum luciferase growth in erythrocytes, 48 h; Potency, µM (titrated, usually from 28.7 µM), without a hit: at the highest dose activity change, negative = inhibition, most hits filed as inhibitors; also: % is scaled to controls: 0 for no effect and ±100 for the full control effect
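Read-out is firefly luciferase luminescence from an integrated reporter in P. falciparum, so falling signal marks reduced parasite growth. Infected erythrocytes were at 2% hematocrit and 0.1% parasitemia (final) in Albumax-supplemented RPMI 1640.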
AmpC no deterg: blocks E. coli AmpC beta-lactamase in detergent-free assay; P00811; AmpC nitrocefin hydrolysis, absorbance 480 nm, 0.0001% Triton; Potency, µM (titrated, usually from 57.1 µM), for inactives: at the top dose activity change, negative = inhibition, actives largely listed as inhibitors; actives 0.52% (n = 330,000);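 also: plate controls were no compound for no effect and no enzyme for full effect; nearly all actives have a fitted effect of over 20% in size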
Target sequence (P00811 whole entry, looked up): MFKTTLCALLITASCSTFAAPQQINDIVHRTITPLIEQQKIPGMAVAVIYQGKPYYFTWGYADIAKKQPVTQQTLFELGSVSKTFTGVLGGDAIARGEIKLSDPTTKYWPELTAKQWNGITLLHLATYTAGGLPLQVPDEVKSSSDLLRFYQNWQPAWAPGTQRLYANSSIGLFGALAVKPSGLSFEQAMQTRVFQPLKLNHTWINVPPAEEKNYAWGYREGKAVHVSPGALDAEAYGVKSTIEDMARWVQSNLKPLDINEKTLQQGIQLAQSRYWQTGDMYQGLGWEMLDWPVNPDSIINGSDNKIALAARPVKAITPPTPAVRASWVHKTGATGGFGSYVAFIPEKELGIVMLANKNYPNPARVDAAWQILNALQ
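AmpC (5.3 nM in the dispensed reagent) in 20 mM phosphate pH 7.0 with 0.01% (detergent screen) or 0.0001% Triton X-100 was preincubated with compounds for 15 min at room temperature. Nitrocefin was then added from an 800 uM solution, and hydrolysis was followed at 480 nm.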
AmpC detergent: blocks E. coli AmpC beta-lactamase in detergent assay; P00811; AmpC hydrolysis of nitrocefin, absorbance 480 nm, 0.01% Triton; Potency, µM (top dose mostly 114 µM), for inactives: at the highest dose activity change, negative = inhibition, actives largely listed as inhibitors; actives 0.041% (n = 370,000);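 also: 0% = no-compound wells and -100% = no-enzyme wells; nearly all actives have a fitted effect of over 25% in size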
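20 mM phosphate pH 7.0 + 0.01% (detergent screen) or 0.0001% Triton X-100; 5.3 nM AmpC reagent; cpd preinc 15 min RT; nitrocefin (800 uM stock) to start; A480 q20 s × 4 min; Activity was normalised to no-enzyme and no-compound control wells.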
Numbers without * were called inactive; ? = inconclusive; . = no result given; [ ] = remark or other dose. Unless noted, calls follow the shape of the dose curve; as a rule, active = well fitted curve in the direction sought with a large enough effect; inconclusive = small, poorly fitted or top-dose-only effect, or another doubt; inactive = no such curve, though single readings can be large; an effect the other way counts as inactive or inconclusive. Potency is read from the fitted curve at half-maximal effect.

SMILES | SARS PLpro yeast | Pf growth 96h | Sm TGR block | Pf growth 48h | AmpC no deterg | AmpC detergent
O=C(Nc1ccccc1)N1CCCC(CNS(=O)(=O)Cc2ccccc2)C1 (configuration not stated) | -0.5% | -5.5% | -15.7% | 10.9% | -13.8% | -5.2%
O=S(=O)(c1ccccc1)N1CCN(Cc2cc3c(cc2Br)OCCO3)CC1 | -6.8% | ? | 7.3% | ? | -44.2% | -2.7%
NC(=O)CCC(=O)N1CCCC(C(=O)c2ccc(C(F)(F)F)cc2)C1 (configuration not stated) | 12.1% | 13.1µM* | -19.4% | 4.5% | 0.4% | ?
OCCCNC(=S)Nc1ccc(Br)cc1Cl | -0.5% | 58.4% | 3.16µM* | 46.9% | -8.3% | 10.5%
COc1ccc(S(=O)(=O)Nc2cc(Sc3ncn[nH]3)c(O)c3ccccc23)cc1 | -46.2% | 2.94µM* | 0.501µM* | . | -27.6% | -5.3%
COc1ccc(Br)cc1/C=N/NC(=O)c1nc(-c2ccccc2)n2c1CCCCC2 | 7.0% | 7.38µM* | -19.3% | . | -25.4% | ?
CCN(CC)c1ccc(CNCCCSc2nnnn2C)cc1 | . | . | -2.1% | . | . | 24.0%
O=C(CSc1nc2ccccc2s1)NCCOc1ccc(Cl)cc1 | -4.5% | ? | 0.0% | 7.0% | 3.1% | ?
COc1ccc(N2C(=O)CC(N3CCC(n4c(=O)[nH]c5ccccc54)CC3)C2=O)cc1 (configuration not stated) | -32.0% | 18.8% | 35.5µM* | . | 33.0% | -3.9%
CCCOc1ccc(-c2nc(N3CCN(CC)CC3)c3ccccc3n2)cc1 | -0.6% | 11.7µM* | 11.7% | 10.4µM* | 152.2% | -1.5%
CN(C)c1ccc(C=Nc2ccc(N(C)C)cc2)cc1 | -26.9% | -19.1% | -22.3% | ? | -17.2% | ?
CCOc1ccccc1-n1ccnc(NCc2ccc(F)cc2)c1=O | . | . | 9.3% | . | . | -0.5%
Cc1cc(C)cc(N2Cc3ccccc3C2)c1 | -4.6% | 4.15µM* | ? | . | -3.6% | ?
CC(=O)c1cccc(NC(=O)CCCCCn2nnc3ccccc3c2=O)c1 | -0.9% | 3.29µM* | -22.7% | 6.57µM* | -21.9% | -12.1%
CCOc1ccc(N2C(=O)CC(=O)NC2=O)cc1 | -6.7% | 10.4µM* | ? | -4.8% | -27.1% | -14.3%
COc1ccc(S(=O)(=O)N2CCN(Cc3ccc4c(c3)OCO4)CC2)cc1C | . | . | 2.7% | . | . | -0.5%
O=C(O)C(c1ccccc1)N1C(=O)/C(=C/c2cccs2)SC1=S (configuration not stated) | -1.0% | 40.3% | -17.2% | ? | -33.8% | -2.2%
Cc1nn(CC(=O)NC2CC2)c(=O)c2cc3cc(F)ccc3n12 | . | . | -0.1% | . | . | -4.7%
COc1ccc(C(=O)OCn2nnc3ccccc3c2=O)cc1[N+](=O)[O-] | 1.6% | 23.9% | 24.9% | 49.0% | -0.1% | 2.6%
N#C/C(=C/c1ccccc1[N+](=O)[O-])C(=O)NCc1ccco1 | -17.1% | ? | -34.2% | -0.6% | -15.8% | -1.0%
N/C(=N\OC(=O)c1ccc([N+](=O)[O-])cc1)c1cccnc1 | -9.7% | -17.9% | -15.9% | 81.2% | -9.3% | -5.6%
Nc1nccnc1C(=O)OCC(=O)NC1CCCc2ccccc21 (configuration not stated) | 0.8% | -3.3% | 5.7% | -18.9% | -16.5% | -0.5%
Cc1ccc2c(c1)N(C)/C(=C/c1cccc[n+]1C)S2 | -2.8% | 0.465µM* | -18.3% | 5.3%[0.00184 µM] | -16.6% | 0.1%
O=C(/C=C/c1cccc([N+](=O)[O-])c1)NC(=S)Nc1cccc(NC(=O)c2ccccc2Cl)c1 | -0.9% | 2.8% | 8.3% | 13.1µM* | -54.9% | -20.3%
COc1ccccc1-c1cc(C(F)(F)F)n2ncc(C(=O)N3CCc4ccccc4C3)c2n1 | 0.4% | ? | -24.5% | 2.33µM* | 0.1% | -0.1%
SMILES | SARS PLpro yeast | Pf growth 96h | Sm TGR block | Pf growth 48h | AmpC no deterg | AmpC detergent
COc1ccc(-c2nc(CS(=O)CC(=O)NCc3ccco3)c(C)o2)cc1 (configuration not stated) | 14.9% | ? | 0.0% | . | 1.9% | ?
Cn1c(/C(C#N)=C/C2CC=CCC2)nc2ccccc21 (configuration not stated) | 1.2% | . | 0.7% | ? | -11.2% | -1.3%
COc1cc(CNCc2ccccn2)ccc1OCc1ccc(Cl)cc1Cl | -9.0% | 10.4µM* | 10.7% | ? | 75.9% | 3.6%
CC(=O)n1cc([C@@H]2C=C(C(=O)N3CCOCC3)O[C@H](OCCCCO)C2)c2ccccc21 | 1.5% | 8.6% | ? | ? | 112.7% | -6.9%
Cc1ccc(S(=O)(=O)/N=C(\Nc2cc(C)on2)c2ccc(Cl)cc2)cc1 | 14.5% | -23.9% | 2.1% | 24.4% | -36.4% | ?
COC(=O)c1cccc(S(=O)(=O)N(Cc2ccco2)Cc2cc3cc(OC)ccc3[nH]c2=O)c1 | -0.4% | -26.3% | 28.2µM* | . | -2.3% | 6.1%
COc1ccc2c(c1)NC(c1cccnc1)=NC(c1ccc(F)cc1)=N2 | . | . | 9.7% | . | . | 19.1%
Cc1cc(S(=O)(=O)NCc2ccccc2)ccc1OCC(=O)NCC1CCCO1 (configuration not stated) | -0.6% | -11.9% | . | 3.2% | 22.3% | -1.6%
COc1cccc(NC(=O)Cc2cccs2)c1 | 5.4% | 33.2% | 7.5% | 6.6% | -13.6% | -2.0%
COc1cc2c(cc1OC)C(C(C(=O)N(CCc1ccc(OC)c(OC)c1OC)CCc1ccc(OC)c(OC)c1OC)c1ccccc1)=NCC2 (configuration not stated) | . | 1.51µM* | . | 1.35µM* | . | .
CN(C(=O)CSc1nc(C2CC2)n(-c2ccccc2)n1)C1CCS(=O)(=O)C1 (configuration not stated) | 2.2% | 31.0% | 1.5% | 29.6% | -0.4% | -4.1%
Cc1cc(NC(=O)c2ccc(F)cc2)no1 | -3.5% | 4.8% | -6.3% | 73.5% | -9.7% | -7.4%
